# The full data set covers some 7,900 targets. This sample favours those with a hit. About 0.6% of all pairs of compound and target were hits. A number with no mark means an inactive call.
# How the values were obtained:
# Assay in all cases: log2 fold change, soluble protein after heating vs DMSO (PISA); higher = thermal stabilisation; K562 cells, 10 uM, 30 min; active = over 0.2 and 3.5 SD of the protein, either way, in both replicates (recomputed)
# [1] = compound: NC(=O)Nc1cc(-c2cccc(F)c2)sc1C(=O)N[C@H]1CCCNC1
# Outline: (§1)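 K562 cells at 2×10^6 cells/mL were treated with 10 μM compound for 30 min. Aliquots were heated for 3 min across 48°C-58°C, pooled, and extracted in PBS with 0.5% NP-40 at 4°C; soluble protein was the supernatant after 21,000xg for 90 min. Soluble protein was quantified by TMTpro 16plex LC-MS/MS with channel sums equalised, and reported as log2 fold change in thermal stability against DMSO controls, with values from duplicates.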
# [2] = compound: NC(=O)c1cnc(N[C@@H]2CCCC[C@@H]2N)nc1Nc1cccc(-n2nccn2)c1
# Outline: as §1
# [3] = compound: NC1(c2ccc(-c3nc4ccn5c(=O)[nH]nc5c4cc3-c3ccccc3)cc2)CCC1
# Outline: as §1
# [4] = compound: NCC(=O)Nc1ccc(-n2nc(C(F)(F)F)cc2-c2ccc3c(ccc4ccccc43)c2)cc1
# Outline: as §1
# [5] = compound: Nc1ccccc1NC(=O)c1ccc(CNC(=O)OCc2cccnc2)cc1 [entinostat]
# Outline: as §1
# [6] = compound: O=C(CCCCCCC(=O)Nc1ccccc1)NO [vorinostat]
# Outline: as §1
# [7] = compound: O=C(CCCCCCNC(=O)c1cnc(N(c2ccccc2)c2ccccc2Cl)nc1)NO [citarinostat]
# Outline: as §1
# [8] = compound: O=C(O)c1ccc2c(c1)nc(Nc1cccc(Cl)c1)c1ccncc12 [silmitasertib]
# Outline: as §1
# [9] = compound: O=C1NC(=O)C(c2cnc3ccccn23)=C1c1cn2c3c(cc(F)cc13)CN(C(=O)N1CCCCC1)CC2
# Outline: as §1
# [10] = compound: c1cc(OCCN2CCCCC2)cc(-c2n[nH]c3ccc(-c4nnc[nH]4)cc23)c1
# Outline: as §1
# [11] = compound: c1cn2cc(-c3ccc4cn[nH]c4c3)nc(Nc3ccc(N4CCOCC4)cc3)c2n1 [entospletinib]
# Outline: as §1
# UniProt Q14004, sequence (Q14004 whole entry, looked up): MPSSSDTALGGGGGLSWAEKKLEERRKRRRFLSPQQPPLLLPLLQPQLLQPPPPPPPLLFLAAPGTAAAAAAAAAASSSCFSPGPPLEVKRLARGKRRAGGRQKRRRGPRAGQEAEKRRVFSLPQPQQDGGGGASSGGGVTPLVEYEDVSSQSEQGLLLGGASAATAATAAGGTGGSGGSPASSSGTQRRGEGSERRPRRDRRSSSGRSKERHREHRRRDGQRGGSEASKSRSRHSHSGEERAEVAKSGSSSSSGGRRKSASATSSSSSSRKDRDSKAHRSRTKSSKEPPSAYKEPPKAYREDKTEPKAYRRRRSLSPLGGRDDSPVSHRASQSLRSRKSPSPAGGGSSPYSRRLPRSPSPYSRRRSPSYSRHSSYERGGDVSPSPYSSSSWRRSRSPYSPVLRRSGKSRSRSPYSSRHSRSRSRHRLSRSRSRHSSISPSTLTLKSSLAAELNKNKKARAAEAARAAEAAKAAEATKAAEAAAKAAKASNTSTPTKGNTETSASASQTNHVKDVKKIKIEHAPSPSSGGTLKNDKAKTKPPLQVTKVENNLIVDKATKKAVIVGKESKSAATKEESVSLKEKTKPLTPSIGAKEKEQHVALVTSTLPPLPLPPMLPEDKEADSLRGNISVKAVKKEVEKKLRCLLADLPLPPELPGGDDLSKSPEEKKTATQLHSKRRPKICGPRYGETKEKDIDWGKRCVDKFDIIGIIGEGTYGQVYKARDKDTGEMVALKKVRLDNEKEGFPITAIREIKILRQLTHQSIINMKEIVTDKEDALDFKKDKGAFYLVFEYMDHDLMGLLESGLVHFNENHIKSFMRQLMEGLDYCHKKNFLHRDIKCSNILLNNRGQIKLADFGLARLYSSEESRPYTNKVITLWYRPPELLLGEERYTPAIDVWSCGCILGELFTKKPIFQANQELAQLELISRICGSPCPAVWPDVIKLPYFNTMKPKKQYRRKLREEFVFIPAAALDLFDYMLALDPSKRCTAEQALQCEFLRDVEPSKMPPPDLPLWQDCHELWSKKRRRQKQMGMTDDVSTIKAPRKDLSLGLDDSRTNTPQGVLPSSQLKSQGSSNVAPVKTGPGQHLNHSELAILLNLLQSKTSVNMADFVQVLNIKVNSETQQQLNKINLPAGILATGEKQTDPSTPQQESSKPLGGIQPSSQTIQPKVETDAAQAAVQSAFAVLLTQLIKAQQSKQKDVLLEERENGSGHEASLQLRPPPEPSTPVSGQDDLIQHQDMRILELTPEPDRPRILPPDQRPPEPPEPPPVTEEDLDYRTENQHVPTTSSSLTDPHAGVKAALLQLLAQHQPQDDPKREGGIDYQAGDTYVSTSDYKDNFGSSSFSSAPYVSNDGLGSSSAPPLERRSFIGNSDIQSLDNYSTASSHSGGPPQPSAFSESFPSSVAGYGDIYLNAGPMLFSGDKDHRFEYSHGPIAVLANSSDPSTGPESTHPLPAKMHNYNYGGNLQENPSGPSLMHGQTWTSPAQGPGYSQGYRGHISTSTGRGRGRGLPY
# UniProt Q96G23, sequence (Q96G23 whole entry, looked up): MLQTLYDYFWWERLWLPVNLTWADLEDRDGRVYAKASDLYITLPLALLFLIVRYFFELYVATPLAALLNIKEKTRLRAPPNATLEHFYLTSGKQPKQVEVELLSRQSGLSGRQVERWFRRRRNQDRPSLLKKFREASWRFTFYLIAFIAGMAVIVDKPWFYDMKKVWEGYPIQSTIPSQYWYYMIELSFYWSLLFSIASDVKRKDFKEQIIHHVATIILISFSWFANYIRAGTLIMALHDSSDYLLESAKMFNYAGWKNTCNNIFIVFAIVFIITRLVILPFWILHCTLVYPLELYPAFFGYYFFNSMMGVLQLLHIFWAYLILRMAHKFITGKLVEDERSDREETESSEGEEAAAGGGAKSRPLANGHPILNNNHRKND
# UniProt Q00537, sequence (Q00537 whole entry, looked up): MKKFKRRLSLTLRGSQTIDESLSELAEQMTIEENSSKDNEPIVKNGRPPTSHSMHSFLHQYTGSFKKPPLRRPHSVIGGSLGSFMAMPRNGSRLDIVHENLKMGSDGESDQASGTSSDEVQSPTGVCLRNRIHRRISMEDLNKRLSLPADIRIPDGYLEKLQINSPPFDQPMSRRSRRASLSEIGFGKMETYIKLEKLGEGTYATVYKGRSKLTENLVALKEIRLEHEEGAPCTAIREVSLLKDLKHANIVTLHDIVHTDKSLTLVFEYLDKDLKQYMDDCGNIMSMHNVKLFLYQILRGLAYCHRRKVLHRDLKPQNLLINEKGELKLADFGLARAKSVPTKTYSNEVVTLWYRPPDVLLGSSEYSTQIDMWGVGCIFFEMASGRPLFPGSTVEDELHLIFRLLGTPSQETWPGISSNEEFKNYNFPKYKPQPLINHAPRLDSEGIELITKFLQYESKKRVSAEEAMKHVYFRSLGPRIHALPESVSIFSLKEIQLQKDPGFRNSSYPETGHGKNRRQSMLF
# UniProt O43405, sequence (O43405 whole entry, looked up): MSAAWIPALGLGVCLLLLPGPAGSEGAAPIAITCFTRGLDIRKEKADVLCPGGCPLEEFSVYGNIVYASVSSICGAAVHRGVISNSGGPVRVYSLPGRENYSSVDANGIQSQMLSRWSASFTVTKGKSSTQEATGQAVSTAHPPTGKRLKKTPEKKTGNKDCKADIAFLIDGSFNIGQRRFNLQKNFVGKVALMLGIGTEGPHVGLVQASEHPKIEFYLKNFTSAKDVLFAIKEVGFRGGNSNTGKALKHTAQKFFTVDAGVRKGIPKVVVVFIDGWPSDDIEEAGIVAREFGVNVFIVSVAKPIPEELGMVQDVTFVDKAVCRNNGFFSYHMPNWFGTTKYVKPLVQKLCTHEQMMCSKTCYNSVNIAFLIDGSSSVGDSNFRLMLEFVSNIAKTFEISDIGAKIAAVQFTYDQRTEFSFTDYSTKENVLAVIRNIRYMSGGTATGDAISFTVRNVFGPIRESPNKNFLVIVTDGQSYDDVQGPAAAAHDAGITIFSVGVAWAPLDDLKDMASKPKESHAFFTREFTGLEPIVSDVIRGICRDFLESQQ
# UniProt Q16740, sequence (Q16740 whole entry, looked up): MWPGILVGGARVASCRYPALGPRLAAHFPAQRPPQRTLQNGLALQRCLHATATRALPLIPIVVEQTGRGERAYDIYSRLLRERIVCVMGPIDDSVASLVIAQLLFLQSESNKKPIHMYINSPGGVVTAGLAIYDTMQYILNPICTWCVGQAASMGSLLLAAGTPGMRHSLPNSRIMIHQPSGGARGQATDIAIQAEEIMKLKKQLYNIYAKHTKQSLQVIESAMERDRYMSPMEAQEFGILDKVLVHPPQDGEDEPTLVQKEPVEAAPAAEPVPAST
# UniProt Q00534, sequence (Q00534 whole entry, looked up): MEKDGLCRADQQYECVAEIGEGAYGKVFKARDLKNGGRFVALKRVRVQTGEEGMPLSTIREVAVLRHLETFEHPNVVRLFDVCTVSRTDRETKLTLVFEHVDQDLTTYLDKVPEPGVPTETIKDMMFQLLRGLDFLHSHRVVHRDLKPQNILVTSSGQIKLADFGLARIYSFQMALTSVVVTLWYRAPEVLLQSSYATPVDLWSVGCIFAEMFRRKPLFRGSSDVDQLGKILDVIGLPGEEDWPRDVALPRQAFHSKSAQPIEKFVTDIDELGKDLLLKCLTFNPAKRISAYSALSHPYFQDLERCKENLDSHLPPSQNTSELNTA
# UniProt Q5JTJ3, sequence (Q5JTJ3 whole entry, looked up): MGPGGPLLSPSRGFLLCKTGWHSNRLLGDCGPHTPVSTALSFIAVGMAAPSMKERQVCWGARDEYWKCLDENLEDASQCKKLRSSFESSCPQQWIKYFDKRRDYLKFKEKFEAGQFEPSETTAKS
# UniProt O76031, sequence (O76031 whole entry, looked up): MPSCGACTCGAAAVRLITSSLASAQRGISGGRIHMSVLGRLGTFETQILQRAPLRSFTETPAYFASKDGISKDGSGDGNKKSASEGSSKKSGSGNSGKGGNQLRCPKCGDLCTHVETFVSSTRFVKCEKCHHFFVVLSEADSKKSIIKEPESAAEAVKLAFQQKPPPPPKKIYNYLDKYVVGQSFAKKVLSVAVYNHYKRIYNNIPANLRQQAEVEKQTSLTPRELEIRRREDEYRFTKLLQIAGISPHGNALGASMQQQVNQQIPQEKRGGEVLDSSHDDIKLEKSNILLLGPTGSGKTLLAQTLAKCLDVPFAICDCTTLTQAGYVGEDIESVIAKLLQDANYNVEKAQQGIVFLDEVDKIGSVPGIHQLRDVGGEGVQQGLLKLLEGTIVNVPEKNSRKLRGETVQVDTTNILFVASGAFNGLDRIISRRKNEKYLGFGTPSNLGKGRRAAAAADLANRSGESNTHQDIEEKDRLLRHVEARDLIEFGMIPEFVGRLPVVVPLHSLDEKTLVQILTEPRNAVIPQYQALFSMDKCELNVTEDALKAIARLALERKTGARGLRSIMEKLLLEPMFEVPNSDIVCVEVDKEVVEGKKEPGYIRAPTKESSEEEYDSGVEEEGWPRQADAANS
# UniProt P51911, sequence (P51911 whole entry, looked up): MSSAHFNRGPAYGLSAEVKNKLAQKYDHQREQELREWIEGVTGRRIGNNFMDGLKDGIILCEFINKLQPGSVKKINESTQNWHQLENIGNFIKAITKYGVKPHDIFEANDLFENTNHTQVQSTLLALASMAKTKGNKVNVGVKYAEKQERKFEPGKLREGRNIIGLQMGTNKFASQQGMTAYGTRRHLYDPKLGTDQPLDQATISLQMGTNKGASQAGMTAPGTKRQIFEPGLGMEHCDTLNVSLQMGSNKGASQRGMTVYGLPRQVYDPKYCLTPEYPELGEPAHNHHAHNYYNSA
# UniProt Q5RI15, sequence (Q5RI15 whole entry, looked up): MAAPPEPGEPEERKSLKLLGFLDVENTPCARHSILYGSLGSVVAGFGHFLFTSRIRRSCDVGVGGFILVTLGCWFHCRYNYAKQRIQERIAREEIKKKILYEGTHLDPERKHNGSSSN
# UniProt P61024, sequence (P61024 whole entry, looked up): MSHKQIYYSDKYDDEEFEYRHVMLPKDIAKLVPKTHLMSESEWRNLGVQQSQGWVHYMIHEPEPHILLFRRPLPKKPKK
Target,log2 fold change [1],log2 fold change [2],log2 fold change [3],log2 fold change [4],log2 fold change [5],log2 fold change [6],log2 fold change [7],log2 fold change [8],log2 fold change [9],log2 fold change [10],log2 fold change [11]
CNN1 (UniProt P51911),-0.002,-0.07,-0.305,-0.023,0.018,-0.125,0.168,0.108,-0.008,-0.052,-0.067
CDK13 (UniProt Q14004),-0.032,-0.007,-0.063,0.042,0,0.018,0.013,-0.018,0.035,-0.196,0.065
CLPX (UniProt O76031),0.01,0.011,-0.031,-0.01,-0.019,0.007,0.011,0.022,0.058,-0.05,-0.002
CDK6 (UniProt Q00534),-0.004,-0.082,-0.017,-0.003,0.009,0.005,-0.006,0.131,0.146,0.017,0.036
CASP3 (UniProt P42574),0.051,0.053,0.075,0.043,-0.029,0,-0.043,-0.057,0.018,-0.051,0.044
CAMKK2 (UniProt Q96RR4),-0.088,-0.389,-0.113,-0.047,0.015,0.323,-0.144,0.128,-0.038,0.036,0.011
C19orf53 (UniProt Q9UNZ5),0.136,0.061,0.279,0.177,-0.026,-0.051,-0.105,0.123,0.214,-0.155,0.099
CHEK1 (UniProt O14757),0.338 (active),-0.225,-0.209,-0.032,0.02,0.037,0.094,-0.011,-0.064,-0.276 (active),-0.057
CHAMP1 (UniProt Q96JM3),-0.034,-0.136,0.007,-0.031,0.001,0.137,-0.007,-0.02,-0.051,-0.078,0.002
CNN2 (UniProt Q99439),-0.029,-0.031,-0.104,-0.052,0.08,0.029,0.061,0.062,-0.062,-0.026,-0.011
CDK8 (UniProt P49336),-0.038,0.011,0.036,0.014,-0.152,0.038,-0.002,0.175,0.036,-0.019,-0.037
COX20 isoform 2 (UniProt Q5RI15),-0.02,-0.016,0.363 (active),-0.029,-0.036,-0.116,0.027,-0.034,-0.004,0.016,-0.022
CLPP (UniProt Q16740),0.044,-0.027,0.027,-0.008,0.029,-0.05,0.027,0.007,0.096,-0.031,0.01
CDCA2 (UniProt Q69YH5),-0.034,-0.096,-0.003,0.037,-0.11,0,-0.27,0.133,0.035,0.243,-0.013
CERS2 (UniProt Q96G23),-0.015,0,-0.103,-0.019,0.04,0.057,0.035,-0.018,0.027,-0.087,-0.018
CLTB (UniProt P09497),0.088,0.101,0.043,0.117,-0.076,0.003,-0.013,-0.005,-0.043,0.07,-0.025
COA6 isoform 2 (UniProt Q5JTJ3),0.034,0.106,-0.009,-0.018,-0.003,-0.024,0.053,0.01,0.011,-0.041,0.004
COASY isoform 2 (UniProt Q13057),0,0.004,-0.138,-0.004,0.018,0.063,0.054,0.042,-0.004,-0.01,-0.076
CDKN2AIP (UniProt Q9NXV6),0.003,0.044,-0.018,-0.026,0.017,0.027,0.013,0.026,0.022,-0.071,-0.014
CSE1L (UniProt P55060),-0.037,-0.067,-0.162,-0.071,0.05,0.015,0.058,0.035,-0.059,-0.018,-0.003
CKS1B (UniProt P61024),-0.029,-0.03,-0.082,0.042,-0.02,0.025,0.009,0.063,-0.084,-0.067,0
CDK17 isoform 2 (UniProt Q00537),-0.066,-0.258,-0.04,-0.074,0.035,-0.114,-0.245,0.088,0.321,-0.083,0.067
CAVIN1 (UniProt Q6NZI2),0.034,-0.07,0.046,0.074,0.008,0.004,-0.004,0.041,0.108,-0.087,0.076
CAMSAP1 isoform 3 (UniProt Q5T5Y3),0.124,-0.048,-0.172,-0.466 (active),-0.29,-0.078,0.045,0.064,-0.028,-0.013,-0.003
CALCOCO2 isoform 4 (UniProt Q13137),-0.017,-0.075,-0.324 (active),-0.185,-0.006,-0.006,0.035,0.047,0.071,-0.034,0.005
COCH (UniProt O43405),0.024,-0.014,0.035,0.13,0.123,-0.122,-0.084,0.072,0.055,-0.149,-0.012
CHERP (UniProt Q8IWX8),0.015,-0.054,-0.096,-0.095,0.129,0.099,-0.001,0.03,-0.121,-0.042,0.026

# — the supplement of paper PMC10849652
